Assay results from the supplement of paper PMC10849652.
Targets with a hit are over-represented here; the source holds about 7,900 in all. About 0.6% of all pairs of compound and target were hits. Unmarked numbers belong to inactive results.

Assays:
Experiment in all cases: log2 fold change, soluble protein after heating vs DMSO (PISA); higher = thermal stabilisation; K562 cells, 10 uM, 30 min; active = over 0.2 and 3.5 SD of the protein, either way, in both replicates (recomputed)
[1] = compound: Cc1ccc(NC(=O)c2ccc(CN3CC[C@H](N(C)C)C3)c(C(F)(F)F)c2)cc1Nc1nccc(-c2cncnc2)n1 [bafetinib]
In short: (§1)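 K562 cells at 2×10^6 cells/mL were treated for 30 min with 10 μM compound, and aliquots were heated for 3 min over 48°C-58°C before pooling. Extraction used PBS with 0.5% NP-40 at 4°C, and soluble protein was the supernatant after 21,000xg for 90 min, measured by TMTpro 16plex LC-MS/MS with channel sums equalised. Thermal stability values, relative to control samples and from duplicates, are log2 fold changes.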

[2] = compound: Cc1cccc(CC(=O)N2CCc3c2ccc(-c2cn(C)c4ncnc(N)c24)c3F)n1
In short: as §1

[3] = compound: Cc1cn(-c2cc(NC(=O)c3ccc(C)c(Nc4nccc(-c5cccnc5)n4)c3)cc(C(F)(F)F)c2)cn1 [nilotinib]
In short: as §1

[4] = compound: Cc1nc(Nc2n[nH]c3c2CN(C(=O)N[C@H](CN(C)C)c2ccccc2)C3(C)C)c2sccc2n1
In short: as §1

[5] = compound: Cc1nc(Nc2ncc(C(=O)Nc3c(C)cccc3Cl)s2)cc(N2CCN(CCO)CC2)n1 [dasatinib]
In short: as §1

[6] = compound: Cc1ncc(-c2ccnc(Nc3ccc(S(C)(=O)=O)cc3)n2)n1C(C)C
In short: as §1

[7] = compound: Cn1cc(-c2ccc3c(c2)CCN3C(=O)Cc2cccc(C(F)(F)F)c2)c2c(N)ncnc21
In short: as §1

[8] = compound: Cn1cc(-c2ccc3nnc(C(F)(F)c4ccc5ncccc5c4)n3n2)cn1
In short: as §1

[9] = compound: Cn1cncc1[C@@](N)(c1ccc(Cl)cc1)c1ccc2c(c1)c(-c1cccc(Cl)c1)cc(=O)n2C [tipifarnib]
In short: as §1

[10] = compound: FC(F)(F)c1ccc(/C=C/c2nc(COc3ccc(CCCCn4ccnn4)cc3)co2)cc1 [mubritinib]
In short: as §1

[11] = compound: NC(=O)Nc1cc(-c2cccc(F)c2)sc1C(=O)N[C@H]1CCCNC1
In short: as §1

[12] = compound: NC(=O)c1cnc(N[C@@H]2CCCC[C@@H]2N)nc1Nc1cccc(-n2nccn2)c1
In short: as §1

[13] = compound: NC1(c2ccc(-c3nc4ccn5c(=O)[nH]nc5c4cc3-c3ccccc3)cc2)CCC1
In short: as §1

[14] = compound: NCC(=O)Nc1ccc(-n2nc(C(F)(F)F)cc2-c2ccc3c(ccc4ccccc43)c2)cc1
In short: as §1

[15] = compound: Nc1ccccc1NC(=O)c1ccc(CNC(=O)OCc2cccnc2)cc1 [entinostat]
In short: as §1

[16] = compound: O=C(CCCCCCC(=O)Nc1ccccc1)NO [vorinostat]
In short: as §1

[17] = compound: O=C(O)c1ccc2c(c1)nc(Nc1cccc(Cl)c1)c1ccncc12 [silmitasertib]
In short: as §1

[18] = compound: O=C1NC(=O)C(c2cnc3ccccn23)=C1c1cn2c3c(cc(F)cc13)CN(C(=O)N1CCCCC1)CC2
In short: as §1

[19] = compound: O=C(CCCCCCNC(=O)c1cnc(N(c2ccccc2)c2ccccc2Cl)nc1)NO [citarinostat]
In short: as §1

[20] = compound: c1cc(OCCN2CCCCC2)cc(-c2n[nH]c3ccc(-c4nnc[nH]4)cc23)c1
In short: as §1

Chain of UniProt Q01459 (Q01459 whole entry, looked up): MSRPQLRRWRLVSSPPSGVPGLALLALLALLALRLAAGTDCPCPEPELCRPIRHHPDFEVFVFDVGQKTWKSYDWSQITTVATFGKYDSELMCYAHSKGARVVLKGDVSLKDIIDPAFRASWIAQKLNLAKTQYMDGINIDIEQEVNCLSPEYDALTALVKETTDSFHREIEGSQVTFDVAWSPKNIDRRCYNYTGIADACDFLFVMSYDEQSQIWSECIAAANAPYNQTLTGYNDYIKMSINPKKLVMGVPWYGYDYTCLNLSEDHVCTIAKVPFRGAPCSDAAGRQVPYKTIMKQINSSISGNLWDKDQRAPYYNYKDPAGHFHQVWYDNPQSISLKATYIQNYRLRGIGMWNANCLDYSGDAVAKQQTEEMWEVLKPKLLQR
Chain of UniProt Q00587 (Q00587 whole entry, looked up): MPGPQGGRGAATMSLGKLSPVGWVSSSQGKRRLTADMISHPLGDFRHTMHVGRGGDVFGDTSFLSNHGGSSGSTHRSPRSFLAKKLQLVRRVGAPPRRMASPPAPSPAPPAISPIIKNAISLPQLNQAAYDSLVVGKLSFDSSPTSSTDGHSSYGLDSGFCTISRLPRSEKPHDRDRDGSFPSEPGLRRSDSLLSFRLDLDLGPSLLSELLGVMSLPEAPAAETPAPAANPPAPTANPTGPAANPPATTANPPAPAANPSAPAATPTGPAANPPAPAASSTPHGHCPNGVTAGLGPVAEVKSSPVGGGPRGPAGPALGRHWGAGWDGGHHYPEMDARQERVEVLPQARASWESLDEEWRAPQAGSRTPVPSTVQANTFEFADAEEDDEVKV
Chain of UniProt Q9UNS2 (Q9UNS2 whole entry, looked up): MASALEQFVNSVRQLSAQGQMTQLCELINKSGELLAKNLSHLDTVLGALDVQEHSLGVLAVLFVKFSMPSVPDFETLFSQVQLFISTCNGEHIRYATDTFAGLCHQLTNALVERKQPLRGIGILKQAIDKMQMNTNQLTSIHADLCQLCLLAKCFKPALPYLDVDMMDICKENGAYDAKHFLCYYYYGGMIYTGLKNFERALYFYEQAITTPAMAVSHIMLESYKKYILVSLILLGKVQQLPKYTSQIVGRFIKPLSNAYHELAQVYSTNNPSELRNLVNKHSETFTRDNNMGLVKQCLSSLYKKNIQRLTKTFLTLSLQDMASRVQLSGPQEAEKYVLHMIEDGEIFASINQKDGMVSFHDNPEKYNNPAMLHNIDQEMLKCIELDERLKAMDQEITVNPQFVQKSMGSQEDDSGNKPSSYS
Chain of UniProt O95628 (O95628 whole entry, looked up): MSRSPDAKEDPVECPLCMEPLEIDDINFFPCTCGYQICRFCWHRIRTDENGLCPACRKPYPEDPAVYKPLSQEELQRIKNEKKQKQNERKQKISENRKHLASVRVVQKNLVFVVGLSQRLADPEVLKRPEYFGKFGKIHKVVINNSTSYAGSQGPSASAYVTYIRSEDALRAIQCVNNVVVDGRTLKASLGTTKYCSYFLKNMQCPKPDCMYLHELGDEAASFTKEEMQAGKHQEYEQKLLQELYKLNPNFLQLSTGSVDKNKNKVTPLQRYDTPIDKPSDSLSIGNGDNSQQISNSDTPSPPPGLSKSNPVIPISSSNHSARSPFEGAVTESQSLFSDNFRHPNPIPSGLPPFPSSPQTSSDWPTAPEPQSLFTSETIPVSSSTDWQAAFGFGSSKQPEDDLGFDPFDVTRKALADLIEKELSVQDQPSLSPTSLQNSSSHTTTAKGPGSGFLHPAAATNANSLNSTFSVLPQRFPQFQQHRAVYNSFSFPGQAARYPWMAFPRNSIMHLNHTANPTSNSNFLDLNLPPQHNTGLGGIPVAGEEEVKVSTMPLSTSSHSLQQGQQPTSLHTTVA
Chain of UniProt Q9UBY8 (Q9UBY8 whole entry, looked up): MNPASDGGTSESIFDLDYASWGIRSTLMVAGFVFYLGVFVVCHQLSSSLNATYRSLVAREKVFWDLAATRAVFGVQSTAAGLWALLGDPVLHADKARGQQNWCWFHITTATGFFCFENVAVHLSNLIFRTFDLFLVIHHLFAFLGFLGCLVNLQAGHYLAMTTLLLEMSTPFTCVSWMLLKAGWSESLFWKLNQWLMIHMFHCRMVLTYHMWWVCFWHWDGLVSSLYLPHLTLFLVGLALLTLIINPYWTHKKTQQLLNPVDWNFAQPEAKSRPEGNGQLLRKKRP
Chain of UniProt Q9P0B6 (Q9P0B6 whole entry, looked up): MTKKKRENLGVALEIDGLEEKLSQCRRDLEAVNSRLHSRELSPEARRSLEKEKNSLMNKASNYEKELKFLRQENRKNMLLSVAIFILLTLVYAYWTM
Chain of UniProt Q92828 (Q92828 whole entry, looked up): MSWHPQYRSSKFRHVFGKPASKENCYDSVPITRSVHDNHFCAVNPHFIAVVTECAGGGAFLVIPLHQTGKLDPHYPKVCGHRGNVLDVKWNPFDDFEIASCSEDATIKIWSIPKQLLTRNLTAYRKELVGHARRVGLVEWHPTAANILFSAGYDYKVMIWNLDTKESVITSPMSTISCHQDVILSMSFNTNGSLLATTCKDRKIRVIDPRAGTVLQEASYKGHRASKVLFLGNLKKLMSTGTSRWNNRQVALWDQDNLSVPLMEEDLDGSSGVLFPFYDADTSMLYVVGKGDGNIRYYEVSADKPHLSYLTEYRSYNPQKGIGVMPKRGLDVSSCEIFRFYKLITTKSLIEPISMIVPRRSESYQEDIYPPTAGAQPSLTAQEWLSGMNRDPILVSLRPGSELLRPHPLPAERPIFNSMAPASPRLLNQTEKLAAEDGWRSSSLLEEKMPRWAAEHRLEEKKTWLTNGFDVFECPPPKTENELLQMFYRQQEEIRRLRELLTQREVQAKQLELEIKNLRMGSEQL
Chain of UniProt P35790 (P35790 whole entry, looked up): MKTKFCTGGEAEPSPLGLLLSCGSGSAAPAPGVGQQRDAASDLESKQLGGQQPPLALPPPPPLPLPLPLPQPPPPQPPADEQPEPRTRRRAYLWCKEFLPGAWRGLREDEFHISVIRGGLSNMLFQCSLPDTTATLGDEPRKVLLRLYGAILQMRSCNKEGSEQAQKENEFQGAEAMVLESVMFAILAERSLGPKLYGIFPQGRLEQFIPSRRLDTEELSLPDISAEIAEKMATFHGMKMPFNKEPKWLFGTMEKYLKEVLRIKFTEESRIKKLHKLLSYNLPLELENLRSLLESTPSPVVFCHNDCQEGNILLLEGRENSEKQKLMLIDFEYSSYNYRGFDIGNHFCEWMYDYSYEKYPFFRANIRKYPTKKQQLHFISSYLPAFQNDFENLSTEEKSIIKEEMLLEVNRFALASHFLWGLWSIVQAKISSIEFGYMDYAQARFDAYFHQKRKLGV
Chain of UniProt Q8N1G2 (Q8N1G2 whole entry, looked up): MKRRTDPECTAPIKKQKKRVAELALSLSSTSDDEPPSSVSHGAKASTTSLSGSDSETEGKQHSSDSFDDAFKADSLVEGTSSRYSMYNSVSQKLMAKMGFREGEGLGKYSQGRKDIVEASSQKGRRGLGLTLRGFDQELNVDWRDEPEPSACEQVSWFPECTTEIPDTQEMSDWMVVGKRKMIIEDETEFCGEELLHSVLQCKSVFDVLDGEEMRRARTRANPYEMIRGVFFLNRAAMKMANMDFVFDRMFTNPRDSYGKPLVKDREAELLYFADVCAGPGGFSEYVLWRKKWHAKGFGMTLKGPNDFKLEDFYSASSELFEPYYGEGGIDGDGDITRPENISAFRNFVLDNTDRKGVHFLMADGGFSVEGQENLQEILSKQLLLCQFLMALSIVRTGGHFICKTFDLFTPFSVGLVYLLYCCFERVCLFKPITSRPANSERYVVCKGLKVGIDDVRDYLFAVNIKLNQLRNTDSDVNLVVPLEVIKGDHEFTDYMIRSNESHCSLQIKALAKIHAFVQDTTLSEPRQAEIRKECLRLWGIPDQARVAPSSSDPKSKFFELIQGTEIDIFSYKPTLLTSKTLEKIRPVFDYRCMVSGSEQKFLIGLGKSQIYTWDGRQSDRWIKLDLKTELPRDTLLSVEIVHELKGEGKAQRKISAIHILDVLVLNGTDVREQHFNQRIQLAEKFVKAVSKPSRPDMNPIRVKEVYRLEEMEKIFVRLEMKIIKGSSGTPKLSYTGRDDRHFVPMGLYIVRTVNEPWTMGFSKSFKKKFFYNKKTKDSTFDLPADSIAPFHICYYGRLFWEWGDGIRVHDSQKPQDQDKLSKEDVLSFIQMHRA
Chain of UniProt P46527 (P46527 whole entry, looked up): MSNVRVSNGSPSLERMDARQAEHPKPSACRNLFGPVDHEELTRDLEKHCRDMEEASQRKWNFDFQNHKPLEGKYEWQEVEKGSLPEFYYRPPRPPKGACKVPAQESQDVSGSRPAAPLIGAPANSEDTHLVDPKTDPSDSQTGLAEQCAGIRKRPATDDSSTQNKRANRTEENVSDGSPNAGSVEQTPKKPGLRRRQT
Chain of UniProt P68400 (P68400 whole entry, looked up): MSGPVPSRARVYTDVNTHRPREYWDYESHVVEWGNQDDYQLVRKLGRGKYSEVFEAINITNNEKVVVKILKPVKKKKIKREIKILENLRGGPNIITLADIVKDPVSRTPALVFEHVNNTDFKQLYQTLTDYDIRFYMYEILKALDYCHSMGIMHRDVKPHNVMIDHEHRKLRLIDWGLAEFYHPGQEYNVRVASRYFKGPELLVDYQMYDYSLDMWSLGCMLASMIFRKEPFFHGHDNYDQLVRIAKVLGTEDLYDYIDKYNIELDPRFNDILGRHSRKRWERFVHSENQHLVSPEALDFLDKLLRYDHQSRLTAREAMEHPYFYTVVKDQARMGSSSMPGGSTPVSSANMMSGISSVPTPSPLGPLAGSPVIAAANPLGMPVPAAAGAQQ
Chain of UniProt Q9H444 (Q9H444 whole entry, looked up): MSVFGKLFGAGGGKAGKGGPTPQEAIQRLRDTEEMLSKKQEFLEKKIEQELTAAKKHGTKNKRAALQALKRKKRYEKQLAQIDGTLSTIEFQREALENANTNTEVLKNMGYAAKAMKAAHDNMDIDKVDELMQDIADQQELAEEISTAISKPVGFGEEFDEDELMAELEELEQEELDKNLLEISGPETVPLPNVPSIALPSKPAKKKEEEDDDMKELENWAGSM
Chain of UniProt Q5RI15 (Q5RI15 whole entry, looked up): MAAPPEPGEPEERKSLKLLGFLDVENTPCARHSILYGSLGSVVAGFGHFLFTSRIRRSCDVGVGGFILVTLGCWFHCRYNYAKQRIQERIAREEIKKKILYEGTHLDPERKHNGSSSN

Row | Target | log2 fold change [1] | log2 fold change [2] | log2 fold change [3] | log2 fold change [4] | log2 fold change [5] | log2 fold change [6] | log2 fold change [7] | log2 fold change [8] | log2 fold change [9] | log2 fold change [10] | log2 fold change [11] | log2 fold change [12] | log2 fold change [13] | log2 fold change [14] | log2 fold change [15] | log2 fold change [16] | log2 fold change [17] | log2 fold change [18] | log2 fold change [19] | log2 fold change [20]
1 | CDKN1B (UniProt P46527) | -0.001 | -0.05 | 0.013 | -0.097 | 0.004 | 0.149 | 0.108 | 0.04 | 0.009 | 0.114 | -0.154 | 0.178 | 0.017 | -0.177 | 0.046 | -0.01 | -0.072 | -0.01 |  | 
2 | CSNK2B (UniProt P67870) | 0.036 | 0.014 | 0.052 | 0.018 | 0.015 | -0.05 | 0.038 | -0.01 | -0.042 | -0.017 | -0.017 | 0 | 0.006 | 0.084 | -0.008 | 0.021 | 0.377 (active) | -0.011 | 0.036 | -0.02
3 | CDC42EP1 (UniProt Q00587) | -0.115 | 0.092 | -0.072 | -0.59 (active) | -0.2 | -0.211 | 0.079 | 0.051 | 0.049 | 0.007 | -0.272 | -0.258 | -0.399 | -0.063 | 0.1 | 0.158 | -0.04 | -0.118 | 0.108 | -0.138
4 | CLN8 (UniProt Q9UBY8) | -0.209 | -0.662 (active) | 0.051 | -0.11 | 0.032 | -0.083 | 0.258 | 0.266 | 0.003 | -0.08 | -0.062 | -0.002 | 0.334 | 0 | 0.058 | -0.061 | 0.075 |  | 0.064 | -0.095
5 | CSNK2A1 (UniProt P68400) | -0.02 | -0.073 | 0.032 | 0.019 | -0.03 | -0.055 | -0.019 | 0.035 | 0.03 | -0.019 | -0.062 | 0.014 | 0.007 | 0.05 | -0.015 | 0.046 |  | -0.027 | -0.013 | -0.045
6 | CNOT4 isoform 9 (UniProt O95628) | 0.081 | 0.067 | 0.094 | -0.172 | 0.074 | 0 | 0.096 | 0.036 | -0.019 | 0.055 |  | -0.115 | -0.077 | 0.11 |  | -0.003 | 0.024 |  | -0.038 | 0.178
7 | COPS3 (UniProt Q9UNS2) | -0.05 | -0.027 | 0.006 | 0.004 | -0.02 | -0.012 | 0.014 | 0.04 | 0.004 | 0.023 | 0 | -0.034 | -0.002 | 0.011 | 0.002 | -0.003 | -0.02 | -0.021 | 0.014 | -0.019
8 | CCNK isoform 4 (UniProt O75909) | 0.106 | -0.021 | 0.045 | 0.046 | -0.013 | -0.025 | -0.118 | -0.069 | 0.096 | 0.006 | -0.053 | -0.104 | 0.044 | -0.091 | -0.044 | -0.021 | -0.046 | 0.006 | -0.007 | -0.305 (active)
9 | CTBS (UniProt Q01459) | -0.483 (active) | -0.069 | 0.016 | -0.007 | -0.006 | -0.077 | -0.093 | 0.162 | 0.091 | 0.025 | 0.088 | -0.046 | -0.268 | -0.002 | 0.058 | -0.017 | -0.003 | 0.051 | -0.026 | -0.023
10 | CMTR1 (UniProt Q8N1G2) | -0.054 | 0 | -0.059 | -0.01 | -0.059 | 0.035 | -0.033 | 0.044 | -0.03 | 0.029 | -0.022 | -0.015 | -0.135 | -0.01 | -0.025 | 0.026 | 0.004 | -0.083 | 0.002 | -0.009
11 | CHKA (UniProt P35790) | 0.123 | -0.023 | 0.178 | 0.149 | 0.07 | 0.088 | -0.02 | -0.081 | -0.026 | -0.024 | 0.015 | -0.316 (active) | 0.014 | 0.012 | -0.023 | -0.034 | 0.013 | -0.011 | -0.055 | -0.012
12 | CHMP4B (UniProt Q9H444) | -0.078 | 0.061 | -0.027 | 0.007 | 0.017 | -0.023 | 0.012 | -0.013 | 0.053 | 0.051 | 0.255 (active) | -0.011 | -0.065 | -0.001 | 0.108 | 0.024 | -0.016 | 0.014 | -0.044 | 0.022
13 | COX20 isoform 2 (UniProt Q5RI15) | -0.072 | -0.241 | 0.017 | 0.012 | 0.049 | 0.009 | -0.044 | 0.023 | -0.069 | -0.092 | -0.02 | -0.016 | 0.363 (active) | -0.029 | -0.036 | -0.116 | -0.034 | -0.004 | 0.027 | 0.016
14 | CCDC167 (UniProt Q9P0B6) | -0.024 | -0.057 | -0.03 | -0.035 | 0.193 | 0.026 | -0.185 | -0.018 | 0.142 | -0.043 | 0.014 |  | 0.046 |  | 0.031 | 0.008 | 0.135 | 0.038 | -0.014 | 0.009
15 | CORO2A (UniProt Q92828) | 0.021 | 0.015 | -0.047 | -0.052 | -0.066 | -0.049 | -0.017 | -0.255 | -0.005 | 0.048 | 0.069 | -0.027 | -0.287 (active) | -0.085 | -0.061 | 0.027 | -0.019 |  | -0.114 | -0.212
16 | CS (UniProt O75390) | 0.013 | -0.061 | 0.011 | -0.051 | -0.131 | -0.097 | 0.075 | 0.083 | -0.033 | 0.015 | -0.024 | -0.087 | -0.187 | 0.007 | 0.001 | 0.064 | -0.039 | 0.003 | 0.012 | -0.068
